Screening results as filed in PubChem BioAssay.
This is one part of a sample in which hits are shown more often than they occur.
GIRK2 activ = activators of human GIRK2 potassium channels | P48051 | HEK293-GIRK2 thallium flux, Thallos fluorescence, MPD | calls only for hits at 25 µM | 63,000 compounds, 0.05% hits | AID 1259325; call rule not given here
Target sequence (P48051 whole entry, looked up): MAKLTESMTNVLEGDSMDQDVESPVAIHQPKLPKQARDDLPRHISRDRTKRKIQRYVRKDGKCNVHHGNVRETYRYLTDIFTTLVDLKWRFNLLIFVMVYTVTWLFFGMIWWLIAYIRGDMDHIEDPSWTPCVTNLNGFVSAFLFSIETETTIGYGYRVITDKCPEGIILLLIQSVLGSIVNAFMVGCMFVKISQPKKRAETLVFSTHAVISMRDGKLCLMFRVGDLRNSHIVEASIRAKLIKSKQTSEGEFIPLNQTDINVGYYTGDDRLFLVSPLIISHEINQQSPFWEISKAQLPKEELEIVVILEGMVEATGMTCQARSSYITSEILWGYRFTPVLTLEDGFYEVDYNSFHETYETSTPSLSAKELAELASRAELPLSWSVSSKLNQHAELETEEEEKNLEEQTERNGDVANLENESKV
Of the large screens only hits and unclear results are named; the others gave an inactive call.

CCn1c(=O)c2c(nc3n(-c4ccc(OC)cc4OC)c(-c4ccccc4)cn23)n(C)c1=O	none
N#Cc1ccc(Cl)cc1NC(=O)C(=O)NCC(c1cccs1)N1CCOCC1 (stereo not given)	none
COc1coc(C(=O)NCc2ccccc2)cc1=O	none
O=C(NCCn1cnc(-c2ccccc2)cc1=O)c1ccc(=O)[nH]n1	none
COc1ccc(CC(C)(O)CNC(=O)C(=O)Nc2ccccc2Cl)cc1 (stereo not given)	none
CCn1c(=O)c2c(nc3n(-c4ccccc4OC)c(-c4ccccc4)cn23)n(C)c1=O	GIRK2 activ active
O=C(Cn1ccc2ccccc21)NC1CCN(Cc2ccccc2)CC1	GIRK2 activ active
CCCn1c(=O)c2c(nc3n2CC(C)=NN3CC(N)=O)n(C)c1=O	none
COc1ccc(NC(=O)CSc2cc(C)nc(-c3ccc(C(F)(F)F)cc3)n2)cc1OC	none
COc1coc(C(=O)Nc2ccc(C)c(Cl)c2)cc1=O	none
CCn1c(=O)c2c(nc3n(-c4cc(OC)ccc4OC)c(-c4ccccc4)cn23)n(C)c1=O	GIRK2 activ active
Cc1ccc(N2CCC(C(=O)Nc3ccc(S(C)(=O)=O)cc3)CC2)nn1	none
CS(=O)(=O)c1ccc2nc(N(Cc3ccco3)C(=O)c3ccc(Br)s3)sc2c1	none
Cn1c(CN2CCN(C(=O)c3ccc(F)cc3F)CC2)nc2ccccc21	none
CN(C)c1cccc(C(=O)N2CCc3cc(S(=O)(=O)NC4CCCC4)ccc32)c1	none
COCCN(Cc1ccoc1)C(=O)Nc1ccc(C(C)(C)C)cc1	none
CCCn1c(=O)c2c(nc3n(-c4cc(OC)ccc4OC)c(-c4ccccc4)cn23)n(C)c1=O	none
CCOc1ccc(S(=O)(=O)Nc2ccc(-n3nnc(C(N)=O)n3)cc2)cc1	none
COc1ccc(C2(CNC(=O)c3cc(C4CC4)on3)CCCC2)cc1	none
CCOC(=O)c1cn[nH]c1S(=O)(=O)N1CCN(c2ccc(C(C)=O)cc2)CC1	none
COc1cn(C)c(C(=O)Nc2nc3ccc(Cl)cc3s2)cc1=O	none
O=C(NCC(c1cccs1)N1CCOCC1)C(=O)Nc1ccc2c(c1)OCCO2 (stereo not given)	none
CCOC(=O)c1cn[nH]c1S(=O)(=O)N1CCN(c2cccc(C)c2)C(C)C1 (stereo not given)	GIRK2 activ active
O=C(NCC(c1cccs1)N1CCOCC1)C(=O)Nc1ccccc1F (stereo not given)	GIRK2 activ active
Cn1cnnc1SCCNC(=O)c1csc(-c2cc3ccccc3n2C)n1	none
COc1ccccc1-n1nnc(C(=O)NCc2nc3ccccc3n2C)c1-c1ccccn1	none
NC(=O)COc1ccc2c(=O)c(-c3ccc(Cl)cc3)c(C(F)(F)F)oc2c1	GIRK2 activ active
O=C(/C=C/c1ccccc1)Nc1cnc(N2CCCC2)nc1	none
O=C(OC1CN(c2nc3ccc(F)cc3s2)C1)c1cccnc1	none
COc1ncc(NS(=O)(=O)c2cccc(F)c2)cn1	none
CC(C)Oc1ccc(C(=O)N2CC3CC2C(=O)O3)cc1 (stereo not given)	none
O=C(Cc1cccs1)N1CCC(CSc2ccccn2)CC1	none
CCN(CC)c1ccc(-c2noc(CN3CCSCC3)n2)cn1	none
CC(C)(C)c1csc(CN2CCN(C(=O)CC3CCCCC3)CC2)n1	none
O=C(Nc1cccc(Cl)c1F)c1nnn(-c2ccccc2)c1-c1ccccn1	GIRK2 activ active
O=C(c1ccco1)N1CCOCC1CO (stereo not given)	none
CCOC(=O)c1cn[nH]c1S(=O)(=O)Nc1cccc(CC)c1	none
Cc1ccc(N2CCCS2(=O)=O)cc1NC(=O)Cc1c(C)noc1C	none
Cc1ccc(C(=O)Nc2c(C(=O)N3CCN(c4ccccc4)CC3)[nH]c3ccccc23)cc1	none
Cc1cc2nn(CC(=O)NCc3ccccc3)c(=O)n2c(-c2ccc(C(F)(F)F)cc2)n1	none
COc1cccc2cc(C(=O)NCCn3ncccc3=O)oc12	none
CCOc1ccccc1NS(=O)(=O)c1c(C(=O)OC)sc2ccccc12	none
CCN(C(=O)Cn1ccn2nc(-c3ccc(OC)c(OC)c3)cc2c1=O)c1cccc(C)c1	none
O=C(NCCC(O)c1ccoc1)C(c1ccccc1)c1ccccc1 (stereo not given)	none
N#Cc1ccc(Cl)cc1NC(=O)c1cnn2c1OCCC2	none
COc1cc(OC)c(NC(=O)Cc2nnc(-c3sccc3C)o2)cc1Cl	none
CC(C)(C)OC(=O)Cn1cccc(S(=O)(=O)N2CCCCCC2)c1=O	none
COC(=O)c1ccc(C(=O)NCCC(O)c2ccoc2)cc1 (stereo not given)	none
Cc1cc(C(=O)N2CCC(Cn3c(C)nc4ccccc43)CC2)no1	none
CCOC(=O)N1CCC(NC(=O)Cn2ccc3ccccc32)CC1	none
O=C(CSc1nnc(N2CCOCC2)c2ccccc12)N1CCN(c2ccc(F)cc2)CC1	none
CNC(=O)C1Cc2ccccc2N1C(=O)c1ccc(S(=O)(=O)N2CCCC2)cc1 (stereo not given)	none
COc1ccc(NC(=O)Cc2nnc(Nc3ccccc3)s2)cc1OC	none
COc1cc2c(cc1OC)CN(C(=O)c1ccnn1C(C)C)CC2	none
O=C(COc1ccc(F)cc1)NCCC(O)c1cccc2ccccc12 (stereo not given)	none
O=C(NCc1ccc(F)c(Cl)c1)c1nnn(-c2ccccc2)c1-c1ccccn1	none
COc1ccc2c(c1)O/C(=C\c1ccc(O)cc1)C2=O	none
COc1ccc(-c2c(C(F)(F)F)oc3cc(OCC(=O)OC(C)(C)C)ccc3c2=O)cc1	none
O=c1cc(CN2CCN(Cc3ccc4c(c3)OCO4)CC2)c2cc3c(cc2o1)OCO3	none
COC(=O)N1CCc2ccc(Br)cc2C1C(=O)Nc1nccs1 (stereo not given)	GIRK2 activ active
CCOC(=O)Cn1c(=O)c2c(nc3n(-c4ccccc4OC)c(-c4ccccc4)cn23)n(C)c1=O	none
O=C(c1c(F)cccc1F)N1CCN(c2cc(Nc3ccccn3)ncn2)CC1	none
COc1cc(NC(=O)NCCCc2ccccc2)c2ncccc2c1	none
Cc1nc(NC(=O)CN(C)c2nc3c(C)ccc(C)c3s2)sc1C	none
CCOc1ccccc1NC(=O)Cn1nc2c(Oc3ccc(C)cc3)nccn2c1=O	none
C/C=C/CC(C)CC(C)C(O)=C1C(=O)NC(C(O)c2ccc(O)cc2)C1=O (stereo not given)	none
Cc1ccc(NC(=O)C(=O)NCC(O)(c2ccccc2)C2CC2)cc1N1CCCC1=O (stereo not given)	none
Cc1nc(-c2cccc(NC(=O)C3(c4ccccc4)CCOCC3)c2)cs1	none
COc1cn(C)c(C(=O)NCCC(c2ccccc2)c2ccccc2)cc1=O	none
O=C(NCC1CCCO1)c1coc(NC(=O)c2cnccn2)n1 (stereo not given)	none
CCN(CC)c1ccc(-c2noc(CN3CCN(c4ccccc4Cl)CC3)n2)cn1	none
C/C=C/C(=O)N1CCC(CSc2ccc(OC)cc2)CC1	none
COc1cc(OC)c(NC(=O)c2nnn(-c3ccccc3C)c2-c2ccncc2)cc1Cl	GIRK2 activ active
COc1ccc(-c2cc3nc(C)cc(N4CCCCC4)n3n2)cc1OC	none
Cn1cc(-c2ccco2)nc1CCNS(=O)(=O)C1CC1	none
